# Where a chain is given by its changes, count along the chain named.
# Assays:
# Assay in all cases: yeast three-hybrid, YBZ-1, SC-Leu-His + 0.5 mM 3-AT, 4 days
# Details in all cases: tags: N-Gal4 AD-HA kept; label: inside an RPR1-promoter hybrid RNA with tandem MS2 sites; ssRNA
# PUM1 PUF domain R8-FFR = PUM1 PUF domain R8-FFR (Homo sapiens, UniProt Q14671 828-1176, N1122F;Y1123F;Q1126R)
# Outline: (§1)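 Pumilio-1 PUF domain libraries, randomized at the three base-contacting residues of each repeat, were co-expressed with matching RNA elements from a centromeric plasmid in strain YBZ-1, which carries a LexA–MS2 coat fusion and a HIS3 reporter. Transformants grew for four days on SC-Leu (input) or on SC-Leu-His + 0.5 mM 3-AT (selection), and the repeat regions were PCR-amplified and Illumina-sequenced. The interaction score is the log change in variant frequency from input to selection. That logarithm is base 2, with a pseudocount of 1 where a variant was absent.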
# PUM1 PUF domain R8-LFR = PUM1 PUF domain R8-LFR (Homo sapiens, UniProt Q14671 828-1176, N1122L;Y1123F;Q1126R)
# Outline: as §1
# PUM1 PUF domain R6-AYR = target: T1, PUM1 PUF domain R6-AYR (Homo sapiens, UniProt Q14671 828-1176, N1043A;Q1047R)
# T1 sequence: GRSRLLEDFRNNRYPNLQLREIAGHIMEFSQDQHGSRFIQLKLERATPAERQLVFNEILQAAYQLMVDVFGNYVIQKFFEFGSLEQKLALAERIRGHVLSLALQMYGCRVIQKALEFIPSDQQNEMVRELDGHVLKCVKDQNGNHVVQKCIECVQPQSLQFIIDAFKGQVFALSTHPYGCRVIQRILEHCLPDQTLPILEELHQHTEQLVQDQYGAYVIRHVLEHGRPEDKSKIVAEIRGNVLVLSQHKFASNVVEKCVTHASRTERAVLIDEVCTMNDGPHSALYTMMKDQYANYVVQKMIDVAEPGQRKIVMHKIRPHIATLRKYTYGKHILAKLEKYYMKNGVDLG
# Outline: as §1
# PUM1 PUF domain R8-SYP = PUM1 PUF domain R8-SYP (Homo sapiens, UniProt Q14671 828-1176, N1122S;Q1126P)
# Outline: as §1
# PUM1 PUF domain R6-FYL = target: T2, PUM1 PUF domain R6-FYL (Homo sapiens, UniProt Q14671 828-1176, N1043F;Q1047L)
# T2 sequence: T1 sequence with A216F, R220L
# Outline: as §1
# PUM1 PUF domain R5-GTE = PUM1 PUF domain R5-GTE (Homo sapiens, UniProt Q14671 828-1176, C1007G;R1008T;Q1011E)
# Outline: as §1
# PUM1 PUF domain R7-QRK = PUM1 PUF domain R7-QRK (Homo sapiens, UniProt Q14671 828-1176, S1079Q;N1080R;E1083K)
# Outline: as §1
# PUM1 PUF domain R3-IWK = PUM1 PUF domain R3-IWK (Homo sapiens, UniProt Q14671 828-1176, C935I;R936W;Q939K)
# Outline: as §1
# PUM1 PUF domain R3-TVE = PUM1 PUF domain R3-TVE (Homo sapiens, UniProt Q14671 828-1176, C935T;R936V;Q939E)
# Outline: as §1
sequence,measurement,setting,value
GGCUAGAACUAGUGGAUCCCCCGGCGCCCGGCGGCUCGAGCCCGGGUAAGCGUAAAUAGUCUGCAUGCCGCCGGGCGCCAUGCCUGCAGGUCGACUCUAGAAAACAUG,binding signal,PUM1 PUF domain R8-FFR,4.67 log2 enrichment (interaction score)
same,binding signal,PUM1 PUF domain R8-LFR,4.59 log2 enrichment (interaction score)
GGCUAGAACUAGUGGAUCCCCCGGCGCCCGGCGGCUCGAGCCCGGGUAAGUGUAAAUAGUCUGCAUGCCGCCGGGCGCCAUGCCUGCAGGUCGACUCUAGAAAACAUG,binding signal,PUM1 PUF domain R8-FFR,4.42 log2 enrichment (interaction score)
same,binding signal,PUM1 PUF domain R6-AYR,6.13 log2 enrichment (interaction score)
same,binding signal,PUM1 PUF domain R8-SYP,4.16 log2 enrichment (interaction score)
same,binding signal,PUM1 PUF domain R6-FYL,3.73 log2 enrichment (interaction score)
same,binding signal,PUM1 PUF domain R8-LFR,4.31 log2 enrichment (interaction score)
GGCUAGAACUAGUGGAUCCCCCGGCGCCCGGCGGCUCGAGCCCGGGUAAGUGUGAAUAGUCUGCAUGCCGCCGGGCGCCAUGCCUGCAGGUCGACUCUAGAAAACAUG,binding signal,PUM1 PUF domain R5-GTE,3.8 log2 enrichment (interaction score)
GGCUAGAACUAGUGGAUCCCCCGGCGCCCGGCGGCUCGAGCCCGGGUAAGUGCAAAUAGUCUGCAUGCCGCCGGGCGCCAUGCCUGCAGGUCGACUCUAGAAAACAUG,binding signal,PUM1 PUF domain R6-AYR,3.72 log2 enrichment (interaction score)
GGCUAGAACUAGUGGAUCCCCCGGCGCCCGGCGGCUCGAGCCCGGGUAAGUAUAAAUAGUCUGCAUGCCGCCGGGCGCCAUGCCUGCAGGUCGACUCUAGAAAACAUG,binding signal,PUM1 PUF domain R7-QRK,3.05 log2 enrichment (interaction score)
GGCUAGAACUAGUGGAUCCCCCGGCGCCCGGCGGCUCGAGCCCGGGUAAGUCUAAAUAGUCUGCAUGCCGCCGGGCGCCAUGCCUGCAGGUCGACUCUAGAAAACAUG,binding signal,PUM1 PUF domain R7-QRK,2.27 log2 enrichment (interaction score)
GGCUAGAACUAGUGGAUCCCCCGGCGCCCGGCGGCUCGAGCCCGGGUAAGUGUAAUUAGUCUGCAUGCCGCCGGGCGCCAUGCCUGCAGGUCGACUCUAGAAAACAUG,binding signal,PUM1 PUF domain R3-IWK,3.81 log2 enrichment (interaction score)
GGCUAGAACUAGUGGAUCCCCCGGCGCCCGGCGGCUCGAGCCCGGGUAAGUGUAAGUAGUCUGCAUGCCGCCGGGCGCCAUGCCUGCAGGUCGACUCUAGAAAACAUG,binding signal,PUM1 PUF domain R3-TVE,6.09 log2 enrichment (interaction score)

# From article PMC8384837, “Expanding the binding specificity for RNA recognition by a PUF domain”
